About 3,700 (7%) of roughly 53,000 sequences were called active. The sample as a whole holds a higher share of actives than the screen did. Values without a mark were called inactive.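 The calls were made as follows: active = gene knockdowns whose robust z-score for IL-1 alpha signal is at least 2 or at most -2, so actives lie on both sides; inactive = the rest.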
assay: Components of the Cytosolic LPS Sensing Pathway: Gene Identification via Genome-wide siRNA Screen; conditions: RAW264.7 macrophages, IL-1a HTRF, actives lie on both sides, screened at 100 nM (by protocol), cells primed 5 h with Pam3CSK4 first;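 also: robust z of the log signal after scaling to non-targeting control siRNA wells of the plate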
Outline: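 Three distinct siRNAs per gene were tested singly at 100 nM in RAW264.7 macrophages. Following Pam3CSK4 priming and 24 hour LipidA transfection, IL-1a secretion was read by HTRF.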

Row | Sequence | z-score
1 | GCAUGCUAGAAGCUAAAAATT against Golga3 | 1.48
2 | GGUGCAUGUCUUCAUCCACTT against Rnase12 | 3.04 (active)
3 | GCGUUUGGGCCGGAAGAAATT against Smo | 0.57
4 | GGCAUAAGAAAAUGGACCCTT against Fhit | 2.04 (active)
5 | GGCGGUACCUCUUCUUCAUTT against Aipl1 | 2.32 (active)
6 | GUUGACUGUACCCGAUACATT against Mxd3 | -0.0552
7 | GCUUACAGCACAACAACAUTT against Ubap1 | -0.00967
8 | CCGGGUAGUGAGUAAGCUUTT against Neu2 | -3.51 (active)
9 | GGAGGUUAAGAUUCCAGAGTT against Prune1 | 1.52
10 | GCCGCAUUGAGUACAUGGUTT against Ap1m1 | 1.9
11 | GCUUGACUUUGAAAGUCCATT against Gm11733 | -1.54
12 | GGCAUUCAAAAGGUAAAAUTT against Grid2 | -0.515
13 | GGUCUUAAGGAGAAAUGAATT against Cbln2 | -0.48
14 | GGUAGAGCGCAAGAAGGCATT against Nol12 | 1.23
15 | GGACAUAAGAGAAUGGUCATT against Lpp | 2.07 (active)
16 | GGAAAUCUUUGAGUUUGAATT against Clca1 | -0.0578
17 | GGAAUAUCACUUCCAUACATT against Ntrk3 | 0.587
18 | GGACAAAUGACUGGUACCCTT against Gorasp2 | -0.314
19 | GCAUUAUUCAUAUGUUGGUTT against Fpr-rs4 | -0.318
20 | CCCAACAAAUACCACUACATT against Usp20 | -1.39
21 | CGCGAGGAAGUCGAGGUAUTT against Pax2 | 1.17
22 | GCACAAUAAUAAUGACACUTT against AI597479 | 2.76 (active)

Row | Sequence | z-score
23 | GGGUGACAACCAAAGACUGTT against Mill1 | 0.174
24 | GGAACAGUUCCUUGUGGUUTT against Uqcrh | 0.935
25 | GGAAAUGAGUGAAGAUGAATT against Cdk11b | -0.186
26 | CCGAGUGGUUAGCUACCAGTT against Ccl24 | 2.4 (active)
27 | CCCAACAACCAACUAUUUUTT against Kcna1 | 3.36 (active)
28 | GGACAAUGUUGAAUCCUGUTT against Rrp15 | -0.155
29 | GGUCGACAUUGAAGCUAUUTT against Ralyl | -0.517
30 | GGAAGAAAAGGCUUCUCUUTT against Ube3c | -0.00788
31 | GGUCCGAUAUCUGAGUCUCTT against Hic1 | 0.471
32 | GGACACGUUUCUGUGUUGUTT against Tspan32 | 0.304
33 | GGCACUUUGUGGCAAAUCUTT against Pcdhb1 | 0.742
34 | GGACCGCUUCAACAGUAUGTT against Tcfl5 | -0.525
35 | GCACGUUCAGUGCACACCUTT against Nubp1 | 2.59 (active)
36 | CCUUCUCCAUGUCAGAUCUTT against Col5a2 | 0.23
37 | GGCGAAAUCUGCUAGAGUATT against Tppp3 | 2.3 (active)
38 | GGACUUCAACAAGACCAUCTT against Proser2 | 1.55
39 | CGGAAUGUAGGACACGAAUTT against Ltb | -0.267
40 | CCUAAGAACCCUGAUCCUATT against A030005L19Rik | 1.08
41 | CGUGGUUCCUCUUUGGUGUTT against Kcnj10 | -0.217
42 | CCAUAUGGCUUGUGGCAGATT against Scn1b | -0.245
43 | GCAGAAUUGAAGCUGGAAUTT against Stag1 | 2.49 (active)
44 | GGUGAAGAGUUCAAACAUCTT against Atp9a | 1.29

Row | Sequence | z-score
45 | GCUAGACUUCUUUGUGCGATT against Abhd8 | 0.656
46 | GGCCUUCAAAUCAUACGCUTT against Ms4a19 | 0.283
47 | GGUUUUUAAGGGAAGGCCCTT against Ntmt1 | 0.284
48 | GCUCGUUUGAUGCUGUCUCTT against Prkag1 | -1.17
49 | GGGCAGUAAGGACAGUUUUTT against Oaz1 | 0.406
50 | GCUUCCCUGCCGUGAUGAUTT against Git1 | -1.15
51 | CGACAUCCCAAUAAACAAGTT against Lcn3 | -1.1
52 | CGGACUUACCAAAAGCGCATT against Lss | 3.16 (active)
53 | GCCGCUAUCGUCUUUAUCATT against Ptk7 | 0.00632
54 | GCGACCAGGACCGCGUCAATT against Sox3 | -1.07
55 | GGUGAUGCGCCUGAAGGAUTT against Ntng2 | -0.668
56 | GCGAUCAGCAAGCUAAGCCTT against Mettl2 | 0.117
57 | GGACCCUUAGGAAAUGUGCTT against S100a10 | -1.13
58 | GGCAGCUAAACUGUGUUAUTT against Tex11 | -1.36
59 | GGCUCACUCUCCAUUCUACTT against Asb6 | -0.902
60 | CGAUUGGUUGUUGUAGACATT against Abhd11 | -2.56 (active)
61 | CCUAGUCCCUCUGUCUCUUTT against Kctd13 | -1.79
62 | GGACAUAGAUCUACCUGAATT against Ctsb | -1.48
63 | CGUCCAAGCAUAUAUGAAATT against Slfn8 | 1.36
64 | GGGAGGAGAAAAAUAUUCUTT against Olfr1094 | -1.5
65 | GGCACCUAUGAGGUUCUAUTT against Sec16b | -0.615
66 | GGCAUGAUGCUGAUCAUUCTT against Olfr1100 | -0.0763

Row | Sequence | z-score
67 | GGACCACGCAAAAGAAUAUTT against Mtss1 | 0.0212
68 | GCAUACCAUCUUAUUUUGGTT against Sptlc1 | 0.159
69 | GGCAGCUUUCCUAUUGAAUTT against Tex19.1 | 0.233
70 | GGAGACCUGUGACUCCUUATT against 4932415M13Rik | 1.9
71 | CCCUGAAGGCUUACUUUUUTT against Cfap299 | -0.231
72 | GGGAAAAGUGGUAAAUUAUTT against Shprh | 0.194
73 | GGUCCAGCAUUUGAAAUUATT against Moap1 | 0.291
74 | GGGCAGGUUGUCUUUCUACTT against Plpp1 | 0.997
75 | GUACAAGCCACUGGAUCUGTT against Smad6 | 5.56 (active)
76 | GCGACUGACCUUCAAACUGTT against Piwil4 | 0.193
77 | GCCAAGACCAUUCAGCCUUTT against Zfp579 | -0.394
78 | GAGACACUUGUGCUGUAGGTT against F730035P03Rik | 0.108
79 | CCUCGAGUCACCAACAUCGTT against Stt3b | -2.46 (active)
80 | GGAGCUGAGGGAACCUUGUTT against Slc35c1 | -2.67 (active)
81 | GCUCAGCAGGAAAUAACAGTT against Ccdc90b | -2.06 (active)
82 | CCAGAAACACUAGUAAAGGTT against Dppa3 | -0.0972
83 | GAAAUUAGAACAACUUUGGTT against 3830403N18Rik | 0.442
84 | CGCCGCAGUAUUAAUGGCUTT against Nxph4 | 0.225
85 | GCAGUUGAGUCCACCUCAATT against Ccdc187 | 2.18 (active)
86 | GGGAAAGGAUUCAAUUAAGTT against Lratd2 | 0.0415
87 | GCUUUACUAUGUGAGAAAUTT against Ryk | -1.89
88 | CCCACUUGUCUACAGCCUATT against Olfr1505 | -2.65 (active)

Row | Sequence | z-score
89 | GCUAUAACCUCACCGAGAATT against Tedc2 | 2.09 (active)
90 | GGAUAUUGCCAGUAAUUAATT against Kif21a | 0.212
91 | GCUUCACGAUUAAAACUAATT against Ltb4r1 | 0
92 | GAUCUUCCUGACAGUGGUGTT against Psors1c2 | -0.15
93 | CCCACAUAAAUAAGUUGGUTT against Olfr996 | -1.02
94 | GGAAGUUUGCUCCAGCCUUTT against Tmem33 | -0.202
95 | GGUACCUUAAACUCAUGAATT against Ifnb1 | 0.773
96 | GGAUGUGUGUGUCUCCUCATT against Prr9 | -0.256
97 | GGCAAUUCACUGUGAGUAATT against Mettl21a | -2.18 (active)
98 | GGGCUGCUGCUUAGCAAUCTT against Egln3 | -0.0783
99 | GGGAUGUGUACCGUUACAUTT against 1700010I14Rik | 0.155
100 | GGGACCGUGAAGAAAAUUUTT against Tmed11 | -0.926
101 | GGAAAAAGCUCAAAGGCGATT against Gap43 | -0.216
102 | GGGAGAAAGAUUGUAACUATT against 1110032A03Rik | -1.05
103 | CCUUCUAGUACAAAAGUUGTT against Jmjd1c | 1.32
104 | CCAUUGUCACUCCUAGUGUTT against Olfr1361 | 1.03
105 | GGGCUCAUUGCUAAAACACTT against Sgcg | -0.221
106 | GGUGAAACAGCGAAUAGGUTT against Zfp428 | -0.168
107 | GGUAGAUUAUAGCAAAAUGTT against Ik | -2.23 (active)
108 | GCCAAUAAUUGUCACACAUTT against Adgrg3 | 1.94

Reference: PubChem BioAssay AID1508600 (Functional Genomics Laboratory (NCATS/FGL), 2020)
